From PubChem
In the library only some 2.3% were active in any assay of this set; here they are far more common.
MEKK2mut PB1 HTS – MEK5 binding signal on mutant MEKK2 PB1, primary screen, biochemical, multiplex bead flow cytometry, Alexa488-MEK5 | Alexa488-MEK5 binding to MEKK2 mutant | percent response, % at 10 µM | 0.35% of 290,000 active; in the data active means percent response above about 24%, passing the limit was not always enough
MEKK3 PB1 HTS – modulators of MEKK3-MEK5 PB1 binding, primary screen, biochemical, wildtype MEKK3, multiplex bead flow cytometry, Alexa488-MEK5 | Mitogen-activated protein kinase kinase kinase 3 (Homo sapiens), Q99759 | bead-based flow cytometry, Alexa488-MEK5 binding to MEKK3; actives lie on both sides; 0 = blocked by unlabeled MEK5, 100 = vehicle | binding response (% of control), % at 10 µM | 1.4% of 290,000 active | AID 1529, 2009;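 active means binding response more than 3 SD above or below the average of its plate-row segment, actives on both sides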;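 further: Alexa488 bead fluorescence after subtracting the streptavidin-only scavenger bead signal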
Target sequence (Q99759 whole entry, looked up): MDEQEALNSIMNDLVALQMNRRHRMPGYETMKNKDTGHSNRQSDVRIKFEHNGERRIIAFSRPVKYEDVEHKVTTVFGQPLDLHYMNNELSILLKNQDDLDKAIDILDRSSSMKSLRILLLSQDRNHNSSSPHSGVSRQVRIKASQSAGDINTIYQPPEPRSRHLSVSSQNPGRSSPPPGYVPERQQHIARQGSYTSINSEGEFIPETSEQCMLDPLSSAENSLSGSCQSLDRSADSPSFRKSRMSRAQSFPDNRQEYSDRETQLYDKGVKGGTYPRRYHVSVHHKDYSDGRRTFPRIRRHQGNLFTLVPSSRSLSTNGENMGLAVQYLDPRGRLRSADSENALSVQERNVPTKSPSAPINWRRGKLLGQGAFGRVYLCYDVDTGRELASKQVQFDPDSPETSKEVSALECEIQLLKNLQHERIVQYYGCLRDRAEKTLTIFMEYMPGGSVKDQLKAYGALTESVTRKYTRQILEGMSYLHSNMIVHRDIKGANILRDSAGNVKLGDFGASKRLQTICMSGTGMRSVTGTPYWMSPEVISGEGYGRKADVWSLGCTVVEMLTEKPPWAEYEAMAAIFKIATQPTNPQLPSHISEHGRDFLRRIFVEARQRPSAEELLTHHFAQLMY
UBC13 polyUb – UBC13 polyubiquitin chain formation inhibitors, primary screen, biochemical, TR-FRET, uHTS; Ubiquitin-conjugating enzyme E2 N (Homo sapiens), P61088; inhibition, % at 20 µM; AID 485273, 2010; 0.47% of 330,000 active; in the data active means inhibition above about 45%, passing the limit was not always enough
MEKK2wt PB1 HTS – modulators of MEK5 binding to wildtype MEKK2, primary screen, biochemical, multiplex bead flow cytometry, Alexa488-MEK5. Alexa488-MEK5 binding to MEKK2 WT; actives lie on both sides. binding response (% of control), % at 10 µM. Mitogen-activated protein kinase kinase kinase 2 (Homo sapiens), Q9Y2U5. 1.1% of 290,000 active. AID 1531, 2009; in the data active means binding response below about 67% or above about 130%
MEKK2wt confirm – modulators of MEK5 binding to wildtype MEKK2, confirmation, biochemical, single concentration, multiplex bead flow cytometry; shares compounds with MEKK3 PB1 HTS; Alexa488-MEK5 binding to MEKK2 WT; actives lie on both sides; binding response (% of control), % at 10 µM; 2.4% of 5,900 active; in the data active means binding response below about 16% or above about 210%; inactive means in between
MEKK2mut confirm – mutant MEKK2 PB1-MEK5 binding signal retest – biochemical, single concentration, multiplex bead flow cytometry, confirmation | shares compounds with MEKK3 PB1 HTS | Alexa488-MEK5 binding to MEKK2 mutant | percent response, % at 10 µM | 2% of 5,900 active | AID 1893, 2009; in the data active means percent response mostly above about 71%, no sharp cut-off; inactive means mostly below about 38%;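 further: higher means compound restores mutant binding toward wildtype level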
MEKK3 confirm – MEKK3 wild-type PB1 binding to MEK5, inhibitors, confirmation, biochemical, bead multiplex flow cytometry, single concentration, wildtype | shares compounds with MEKK3 PB1 HTS | Alexa488-MEK5 binding to MEKK3; active compounds read low | binding response (% of control), % at 10 µM | 1.8% of 5,900 active;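 active means binding response below 72% of control, or above a set upper limit, though filed actives all read lower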;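 further: lower values mean stronger disruption of MEK5 binding to MEKK3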
Hits are given with their value; - = inactive; . = no result given; [ ] = another dose, or the depositor's remark.

SMILES	MEKK2mut PB1 HTS	MEKK3 PB1 HTS	UBC13 polyUb	MEKK2wt PB1 HTS	MEKK2wt confirm	MEKK2mut confirm	MEKK3 confirm
Cc1[nH]c(C)c(S(=O)(=O)N2c3ccccc3CC2C)c1C(=O)N1CCCCC1 (centres undefined)	-	-	-	-	.	.	.
COCc1cc(C)nc(SCC(=O)NC2CCCCC2C)c1C#N (centres undefined)	-	-	-	-	.	.	.
CCOC(=O)c1ccc(Nc2nc(N)c3cc(OC)c(OC)cc3n2)cc1	30.0	-	-	141.0	-	-	-
Cc1ccc2sc(N(CCCN(C)C)C(=O)CN3C(=O)c4ccccc4C3=O)nc2c1C	-	-	-	150	-	-	-
Oc1ccc(N=Nc2ccccc2-c2nn[nH]n2)c(O)c1	-	-	-	-	.	.	.
COC(=O)C1CCN(C(=O)c2oc3c(Cl)cc(C)cc3c2C)CC1	-	-	-	-	.	.	.
COc1cc(OC)cc(C(=O)NNC(=O)CN2C(=O)NC(C)(c3ccccc3)C2=O)c1 (centres undefined)	.	.	-	.	.	.	.
O=C(Cn1cnc2ccccc21)N/N=C/c1cccc([N+](=O)[O-])c1	-	-	-	-	.	.	.
Cc1ccc(C2=NC3(CCCCC3)NC2=S)cc1	-	-	-	-	.	.	.
CCOC(=O)c1nc2ccccc2s1	-	2.0[inhibitor]	-	2.0[inhibitor]	-	-	-
CC(C)CC(N=Cc1c(O)c2ccccc2oc1=O)C(=O)O (centres undefined)	-	73[inhibitor]	-	-	-	-	-
CC(C)NC(=O)C(OC(=O)c1ccccc1)C(OC(=O)c1ccccc1)C(=O)O (centres undefined)	-	123.0	-	-	-	-	-
Cc1cc(C)c2nc(N(CCCN(C)C)C(=O)c3ccc4c(c3)CCCC4)sc2c1	.	.	-	.	.	.	.
CCn1ncc(CN2CCC(Oc3cc(C(=O)NC4CC4)ccc3OC)CC2)c1C	-	-	-	-	.	.	.
CC(=O)c1ccc(NC(=O)CN2CCC(C(=O)c3ccc(F)cc3)CC2)cc1	-	-	-	-	.	.	.
COc1ccc(NC(=O)c2c3c(nc4ccccc24)CCN(Cc2ccccc2)C3)c(OC)c1	-	75.0[inhibitor]	-	-	-	-	-
CN(C)CCN1CCc2ccccc21	-	-	-	144.0	-	-	-
CCOC(=O)c1csc(NC(=O)c2ccc(C#N)cc2)n1	-	-	-	-	.	.	.
O=C1CC(=C2c3ccccc3-c3ccccc32)C(=O)N1CCCCN1CCN(c2ccccc2)CC1	-	-	-	155	-	-	-
Cc1cccc(N2CCN(C(=O)Cc3cn(C)c4ccccc34)CC2)c1C	-	130	-	-	-	-	-
CNC(=O)c1cccn1-c1ccsc1C(=O)OC	-	-	-	-	.	.	.
CCCCN1C(=O)C(CC(=O)NCC)SC1=Nc1ccccc1 (centres undefined)	-	134.0	-	-	-	-	-
Cc1ccc(C(=O)CSc2ncnc3sc4c(c23)CCCC4)cc1	-	0.0[inhibitor]	-	-7.0[inhibitor]	-	-	-
Cc1ccccc1S(=O)(=O)Cc1ccc(C(=O)O)o1	-	80[inhibitor]	-	-	-	-	-
Cc1ccc(NCC(=O)N/N=C/c2ccncc2)cc1	-	137.0	-	-	-	-	-
CC1CC(CN)CC(CO)C1 (centres undefined)	-	-	-	-	.	.	.
Nc1nc(Nc2ccccc2)nc2c1ncn2[C@@H]1O[C@H](CO)[C@@H](O)[C@H]1O	-	-	-	-	.	.	.
O=C1S/C(=C/c2ccccc2)C(=O)N1CC(O)Cn1c2ccccc2c2ccccc21 (centres undefined)	-	75[inhibitor]	-	-	-	-	-
O=C(CC1N=C2c3ccccc3N=C(SCc3ccc(F)cc3)N2C1=O)NCc1ccco1 (centres undefined)	-	2.0[inhibitor]	-	2.0[inhibitor]	-	-	-
O=C(NN1C(=O)c2ccc(-c3ccc4c(c3)C(=O)N(NC(=O)c3cccnc3)C4=O)cc2C1=O)c1cccnc1	-	135	-	-	-	-	-
